Test results taken from the supplement of paper PMC13380429.

Tested on: Vero E6 infected with SARS-CoV-2
Experiment: inhibition of SARS-CoV-2 cytopathic effect; higher = more antiviral protection, active = above 15
Conditions: 48 h

Measured: inhibition of SARS-CoV-2 cytopathic effect

O=C(NC[C@H](O)CO)c1ccncc1Nc1ccc(I)cc1F
inactive: 1 nM -1.62% | 8.33 nM -4.02% | 100 nM -9.84% | 833.33 nM -13.5% | 10000 nM -14.7%

O=C1C[C@@H](c2ccc(O)cc2)Oc2cc(O)cc(O)c21 [naringenin]
inactive: 1 nM -1.9% | 8.33 nM 0.02% | 100 nM -0.05% | 833.33 nM 0.5% | 10000 nM 0.31%

CCCCN(CCCC)C(=O)CN1C[C@H](c2ccc3c(c2)OCO3)[C@@H](C(=O)O)[C@@H]1c1ccc(OC)cc1 [atrasentan]
inactive: 1 nM 0.53% | 8.33 nM 1.72% | 100 nM 1.15% | 833.33 nM 2.37% | 10000 nM 1.46%

CCCCCCOC(=O)CCC(=O)CN [hexaminolevulinate]
inactive: 1 nM -0.29% | 8.33 nM 0.97% | 100 nM 1.79% | 833.33 nM 1.44% | 10000 nM 5.39%

CC(C)C[C@H](NC(=O)CNC(=O)[C@H](Cc1ccc(O)cc1)NC(=O)[C@H](CO)NC(=O)[C@H](Cc1c[nH]c2ccccc12)NC(=O)[C@H](Cc1cnc[nH]1)NC(=O)[C@@H]1CCC(=O)N1)C(=O)N[C@@H](CCCNC(=N)N)C(=O)N1CCC[C@H]1C(=O)NCC(N)=O [gonadorelin]
inactive: 1 nM -1.95% | 8.33 nM -2.66% | 100 nM 0.47% | 833.33 nM -1.19% | 10000 nM 1.93%

Cc1cccc(C)c1NC(=O)CC12CCCN1CCC2 [pilsicainide]
inactive: 1 nM 0.34% | 8.33 nM 2.77% | 100 nM 4.31% | 833.33 nM 6.65% | 10000 nM -1.57%

C[C@@]1(O)[C@H](O)[C@@H](CO)O[C@H]1n1ccc(N)nc1=O
inactive: 1 nM 5.4% | 8.33 nM -1.76% | 100 nM -3.15% | 833.33 nM -5.49% | 10000 nM -2.07%

CC(C)n1nc(-c2cc3cc(O)ccc3[nH]2)c2c(N)ncnc21
inactive: 1 nM 1.52% | 8.33 nM 2.09% | 100 nM 1.4% | 833.33 nM 2.07% | 10000 nM -1.69%

CCO[C@H]1O[C@@H]2O[C@@]3(C)CC[C@H]4[C@H](C)CC[C@@H]([C@H]1C)[C@@]24OO3 [artemotil]
inactive: 1 nM -0.58% | 8.33 nM -2.88% | 100 nM 1.56% | 833.33 nM 0.29% | 10000 nM 1.11%

CCC1(CC)C(=O)NC(=O)N(C)C1=O [metharbital]
inactive: 1 nM 0.2% | 8.33 nM 2.59% | 100 nM 1.14% | 833.33 nM 0.78% | 10000 nM 2.66%

CC(=O)N(CC(O)CN(C(C)=O)c1c(I)c(C(=O)NCC(O)CO)c(I)c(C(=O)NCC(O)CO)c1I)c1c(I)c(C(=O)NCC(O)CO)c(I)c(C(=O)NCC(O)CO)c1I (stereo not given) [iodixanol]
inactive: 1 nM -1.14% | 8.33 nM 3.23% | 100 nM 2.34% | 833.33 nM -0.66% | 10000 nM -1.88%

CCn1nc(C2CCN(C(=O)CCO)CC2)nc1-c1cnc(N)c(-c2nnc(C(C)(C)C)o2)n1
inactive: 1 nM -2.84% | 8.33 nM 1.6% | 100 nM 1.87% | 833.33 nM -2.41% | 10000 nM -1.94%

CC[C@@](C)(Nc1ccnc(-c2c[nH]c3ncccc23)n1)C(=O)NCC(F)(F)F [decernotinib]
inactive: 1 nM -1.03% | 8.33 nM 0.41% | 100 nM -0.04% | 833.33 nM 1.86% | 10000 nM 2.32%

CCCC(CCC)C(=O)Nc1ccn([C@@H]2O[C@H](CO)[C@@H](O)C2(F)F)c(=O)n1
inactive: 1 nM -0.06% | 8.33 nM -1.71% | 100 nM -2.25% | 833.33 nM -0.4% | 10000 nM -4.21%

CN(C)c1cccc(Oc2cnc(Nc3cccc(O)c3)nc2)c1
inactive: 1 nM -2.69% | 8.33 nM 0.57% | 100 nM -1.76% | 833.33 nM 2.09% | 10000 nM -3.69%

CCn1c(=O)[nH]c2ccccc21
inactive: 1 nM -3.62% | 8.33 nM -3.46% | 100 nM -3.83% | 833.33 nM -3.63% | 10000 nM -3.51%

COc1ccc2cc(OCC3(C(=O)O)CN(C(=O)c4ccc(F)cc4)C3)ccc2c1
inactive: 1 nM 2.48% | 8.33 nM 0% | 100 nM 1.35% | 833.33 nM 2.44% | 10000 nM 1.77%
